Measured values taken from the supplement of paper PMC6992640.
Structures can show the parent of a compound that is named as a salt.

Test system: UCD52 (cells of a triple-negative basal-like breast cancer xenograft)
Test: cell viability of combination (% of vehicle); higher = less cytotoxic
Settings: 1 µM; 72 h; partner dose: 10 nM
Experimental: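 PDX cells were treated for 72 h with each drug at 1 µM plus afatinib (10 nM; 1 µM for WHIM30). Luciferase viability is expressed as percent of vehicle.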

SMILES	cell viability of combination
CNCCC(Oc1ccc(C(F)(F)F)cc1)c1ccccc1.Cl (stereo not given) [Fluoxetine HCl] + CN(C)C/C=C/C(=O)Nc1cc2c(Nc3ccc(F)c(Cl)c3)ncnc2cc1O[C@H]1CCOC1 [Afatinib]	59.1
Clc1ccc(C(Cn2ccnc2)OCc2ccc(Sc3ccccc3)cc2)c(Cl)c1.O=[N+]([O-])O (stereo not given) [Fenticonazole Nitrate] + CN(C)C/C=C/C(=O)Nc1cc2c(Nc3ccc(F)c(Cl)c3)ncnc2cc1O[C@H]1CCOC1 [Afatinib]	59.9
Cc1cccc(CN2CCN(C(c3ccccc3)c3ccc(Cl)cc3)CC2)c1.Cl.Cl (stereo not given) [Meclizine 2HCl] + CN(C)C/C=C/C(=O)Nc1cc2c(Nc3ccc(F)c(Cl)c3)ncnc2cc1O[C@H]1CCOC1 [Afatinib]	68.6
CNC(=O)c1cc(Oc2ccc(NC(=O)Nc3ccc(Cl)c(C(F)(F)F)c3)c(F)c2)ccn1.Cl [Regorafenib hydrochloride] + CN(C)C/C=C/C(=O)Nc1cc2c(Nc3ccc(F)c(Cl)c3)ncnc2cc1O[C@H]1CCOC1 [Afatinib]	53.3
CCOc1cc2ncc(C#N)c(Nc3ccc(OCc4ccccn4)c(Cl)c3)c2cc1NC(=O)C=CCN(C)C [Neratinib (HKI-272)] + CN(C)C/C=C/C(=O)Nc1cc2c(Nc3ccc(F)c(Cl)c3)ncnc2cc1O[C@H]1CCOC1 [Afatinib]	50.9
CNC1CCC(c2ccc(Cl)c(Cl)c2)c2ccccc21.Cl (stereo not given) [Sertraline HCl] + CN(C)C/C=C/C(=O)Nc1cc2c(Nc3ccc(F)c(Cl)c3)ncnc2cc1O[C@H]1CCOC1 [Afatinib]	56.4
O=C(c1ccc(F)c(F)c1Nc1ccc(I)cc1F)N1CC(O)(C2CCCCN2)C1 (stereo not given) [Cobimetinib] + CN(C)C/C=C/C(=O)Nc1cc2c(Nc3ccc(F)c(Cl)c3)ncnc2cc1O[C@H]1CCOC1 [Afatinib]	36.5
CCCCc1oc2ccc(NS(C)(=O)=O)cc2c1C(=O)c1ccc(OCCCN(CCCC)CCCC)cc1.Cl [Dronedarone HCl] + CN(C)C/C=C/C(=O)Nc1cc2c(Nc3ccc(F)c(Cl)c3)ncnc2cc1O[C@H]1CCOC1 [Afatinib]	63.6
Cc1cc(-n2c(=O)[nH]c(=O)n(C)c2=O)ccc1Oc1ccc(SC(F)(F)F)cc1 [Toltrazuril] + CN(C)C/C=C/C(=O)Nc1cc2c(Nc3ccc(F)c(Cl)c3)ncnc2cc1O[C@H]1CCOC1 [Afatinib]	76.1
Cc1nc(NC(=O)N2CCCC2C(N)=O)sc1-c1ccnc(C(C)(C)C(F)(F)F)c1 (stereo not given) + CN(C)C/C=C/C(=O)Nc1cc2c(Nc3ccc(F)c(Cl)c3)ncnc2cc1O[C@H]1CCOC1 [Afatinib]	43.4
COCCOC(=O)C1=C(C)NC(C)=C(C(=O)OCC=Cc2ccccc2)C1c1cccc([N+](=O)[O-])c1 (stereo not given) [Cilnidipine] + CN(C)C/C=C/C(=O)Nc1cc2c(Nc3ccc(F)c(Cl)c3)ncnc2cc1O[C@H]1CCOC1 [Afatinib]	70.6
COc1cc2c(Oc3ccc(NC(=O)C4(C(=O)Nc5ccc(F)cc5)CC4)cc3F)ccnc2cc1OCCCN1CCOCC1 + CN(C)C/C=C/C(=O)Nc1cc2c(Nc3ccc(F)c(Cl)c3)ncnc2cc1O[C@H]1CCOC1 [Afatinib]	28.5
Cc1ccc(NC(=O)c2ccc(CN3CCN(C)CC3)cc2)cc1Nc1nc(-c2cccnc2)cs1 [Masitinib (AB1010)] + CN(C)C/C=C/C(=O)Nc1cc2c(Nc3ccc(F)c(Cl)c3)ncnc2cc1O[C@H]1CCOC1 [Afatinib]	64.5
CC1(C)Cc2c(-c3ccccc3)c(-c3ccc(Cl)cc3)c(CC(=O)O)n2C1 [Licofelone] + CN(C)C/C=C/C(=O)Nc1cc2c(Nc3ccc(F)c(Cl)c3)ncnc2cc1O[C@H]1CCOC1 [Afatinib]	72.7
CC(C)c1nc(CN(C)C(=O)NC(C(=O)NC(Cc2ccccc2)CC(O)C(Cc2ccccc2)NC(=O)OCc2cncs2)C(C)C)cs1 (stereo not given) [Ritonavir] + CN(C)C/C=C/C(=O)Nc1cc2c(Nc3ccc(F)c(Cl)c3)ncnc2cc1O[C@H]1CCOC1 [Afatinib]	62.5
COC1=C(OC)C(=O)C(CCCCCCCCCCO)=C(C)C1=O [Idebenone] + CN(C)C/C=C/C(=O)Nc1cc2c(Nc3ccc(F)c(Cl)c3)ncnc2cc1O[C@H]1CCOC1 [Afatinib]	62.7
COc1nc2ccc(Br)cc2cc1[C@@H](c1ccccc1)[C@@](O)(CCN(C)C)c1cccc2ccccc12 [Bedaquiline fumarate] + CN(C)C/C=C/C(=O)Nc1cc2c(Nc3ccc(F)c(Cl)c3)ncnc2cc1O[C@H]1CCOC1 [Afatinib]	91.2
CC(O)C(=O)O.CC(O)C(=O)O.CN1CCN(c2ccc3c(c2)NC(=C2C(=O)N=c4cccc(F)c4=C2N)N3)CC1 [Dovitinib Dilactic acid] + CN(C)C/C=C/C(=O)Nc1cc2c(Nc3ccc(F)c(Cl)c3)ncnc2cc1O[C@H]1CCOC1 [Afatinib]	56.7
CCN(CC)CCCC(C)Nc1ccnc2cc(Cl)ccc12.O=P(O)(O)O.O=P(O)(O)O (stereo not given) [Chloroquine diphosphate] + CN(C)C/C=C/C(=O)Nc1cc2c(Nc3ccc(F)c(Cl)c3)ncnc2cc1O[C@H]1CCOC1 [Afatinib]	48.5
CS(=O)(=O)CCNCc1ccc(-c2ccc3ncnc(Nc4ccc(OCc5cccc(F)c5)c(Cl)c4)c3c2)o1.Cc1ccc(S(=O)(=O)O)cc1.Cc1ccc(S(=O)(=O)O)cc1 [Lapatinib Ditosylate] + CN(C)C/C=C/C(=O)Nc1cc2c(Nc3ccc(F)c(Cl)c3)ncnc2cc1O[C@H]1CCOC1 [Afatinib]	41.5

SMILES	cell viability of combination
CO[C@H]1/C=C/O[C@@]2(C)Oc3c(C)c(O)c4c(O)c(c(/C=N/N5CCN(C6CCCC6)CC5)c(O)c4c3C2=O)NC(=O)/C(C)=C\C=C\[C@H](C)[C@H](O)[C@@H](C)[C@@H](O)[C@@H](C)[C@H](OC(C)=O)[C@@H]1C [Rifapentine] + CN(C)C/C=C/C(=O)Nc1cc2c(Nc3ccc(F)c(Cl)c3)ncnc2cc1O[C@H]1CCOC1 [Afatinib]	72.2
CCCCCOc1ccc(-c2ccc(-c3ccc(C(=O)N[C@H]4C[C@@H](O)[C@@H](O)NC(=O)[C@@H]5[C@@H](O)[C@@H](C)CN5C(=O)[C@H]([C@@H](C)O)NC(=O)[C@H]([C@H](O)[C@@H](O)c5ccc(O)cc5)NC(=O)[C@@H]5C[C@@H](O)CN5C(=O)[C@H]([C@@H](C)O)NC4=O)cc3)cc2)cc1 [Anidulafungin] + CN(C)C/C=C/C(=O)Nc1cc2c(Nc3ccc(F)c(Cl)c3)ncnc2cc1O[C@H]1CCOC1 [Afatinib]	68.6
Nc1ccc2cc3ccc([NH3+])cc3nc2c1.Nc1ccc2cc3ccc([NH3+])cc3nc2c1.O=S(=O)([O-])[O-] [Proflavine Hemisulfate] + CN(C)C/C=C/C(=O)Nc1cc2c(Nc3ccc(F)c(Cl)c3)ncnc2cc1O[C@H]1CCOC1 [Afatinib]	116
COC(=O)C12CCC(C)(C)CC1C1C(=O)C=C3C4(C)C=C(C#N)C(=O)C(C)(C)C4CCC3(C)C1(C)CC2 (stereo not given) [Bardoxolone methyl] + CN(C)C/C=C/C(=O)Nc1cc2c(Nc3ccc(F)c(Cl)c3)ncnc2cc1O[C@H]1CCOC1 [Afatinib]	47.9
CCOC(=O)C1=C(COCCN)NC(C)=C(C(=O)OC)C1c1ccccc1Cl (stereo not given) [Amlodipine] + CN(C)C/C=C/C(=O)Nc1cc2c(Nc3ccc(F)c(Cl)c3)ncnc2cc1O[C@H]1CCOC1 [Afatinib]	79.6
O=C(NC1CCN(CCCCC2(C(=O)NCC(F)(F)F)c3ccccc3-c3ccccc32)CC1)c1ccccc1-c1ccc(C(F)(F)F)cc1 [Lomitapide] + CN(C)C/C=C/C(=O)Nc1cc2c(Nc3ccc(F)c(Cl)c3)ncnc2cc1O[C@H]1CCOC1 [Afatinib]	43.9
COc1cc2nccc(Oc3ccc(NC(=O)Nc4cc(C)on4)c(Cl)c3)c2cc1OC [Tivozanib (AV-951)] + CN(C)C/C=C/C(=O)Nc1cc2c(Nc3ccc(F)c(Cl)c3)ncnc2cc1O[C@H]1CCOC1 [Afatinib]	40.2
CNC(=O)c1cc(Oc2ccc(NC(=O)Nc3ccc(Cl)c(C(F)(F)F)c3)cc2)ccn1 [Sorafenib] + CN(C)C/C=C/C(=O)Nc1cc2c(Nc3ccc(F)c(Cl)c3)ncnc2cc1O[C@H]1CCOC1 [Afatinib]	52.2
CC1(COc2ccc3c(c2)ncn3-c2ccc3cccc(N4CCC(N)CC4)c3n2)COC1 + CN(C)C/C=C/C(=O)Nc1cc2c(Nc3ccc(F)c(Cl)c3)ncnc2cc1O[C@H]1CCOC1 [Afatinib]	108
CN1CCN(CCCN2c3ccccc3Sc3ccc(C(F)(F)F)cc32)CC1.Cl.Cl [Trifluoperazine 2HCl] + CN(C)C/C=C/C(=O)Nc1cc2c(Nc3ccc(F)c(Cl)c3)ncnc2cc1O[C@H]1CCOC1 [Afatinib]	73.1
Cl.O.O=C1Cc2cc(CCN3CCN(c4nsc5ccccc45)CC3)c(Cl)cc2N1 [Ziprasidone hydrochloride monohydrate] + CN(C)C/C=C/C(=O)Nc1cc2c(Nc3ccc(F)c(Cl)c3)ncnc2cc1O[C@H]1CCOC1 [Afatinib]	70.3
[O-]n1ccccc1=S.[O-]n1ccccc1=S.[Zn+2] [Zinc Pyrithione] + CN(C)C/C=C/C(=O)Nc1cc2c(Nc3ccc(F)c(Cl)c3)ncnc2cc1O[C@H]1CCOC1 [Afatinib]	56
CC1CC(=O)NN=C1c1ccc(NN=C(C#N)C#N)cc1 (stereo not given) [Levosimendan] + CN(C)C/C=C/C(=O)Nc1cc2c(Nc3ccc(F)c(Cl)c3)ncnc2cc1O[C@H]1CCOC1 [Afatinib]	75
C=CC(=O)N1CCC(Oc2cc3c(Nc4ccc(Cl)c(Cl)c4F)ncnc3cc2OC)CC1 [Poziotinib] + CN(C)C/C=C/C(=O)Nc1cc2c(Nc3ccc(F)c(Cl)c3)ncnc2cc1O[C@H]1CCOC1 [Afatinib]	27.6
C[C@H]1O[C@@H](O[C@H]2[C@@H](O)C[C@H](O[C@H]3[C@@H](O)C[C@H](O[C@H]4CC[C@@]5(C)[C@H](CC[C@@H]6[C@@H]5C[C@@H](O)[C@]5(C)[C@@H](C7=CC(=O)OC7)CC[C@]65O)C4)O[C@@H]3C)O[C@@H]2C)C[C@H](O)[C@@H]1O [Digoxin] + CN(C)C/C=C/C(=O)Nc1cc2c(Nc3ccc(F)c(Cl)c3)ncnc2cc1O[C@H]1CCOC1 [Afatinib]	19.5
COc1cc2c(Oc3ccc4[nH]c(C)cc4c3F)ncnc2cc1OCCCN1CCCC1 [Cediranib (AZD217)] + CN(C)C/C=C/C(=O)Nc1cc2c(Nc3ccc(F)c(Cl)c3)ncnc2cc1O[C@H]1CCOC1 [Afatinib]	24.5
COC(=O)c1ccc2c(c1)NC(=O)C2=C(Nc1ccc(N(C)C(=O)CN2CCN(C)CC2)cc1)c1ccccc1 [Nintedanib (BIBF 1120)] + CN(C)C/C=C/C(=O)Nc1cc2c(Nc3ccc(F)c(Cl)c3)ncnc2cc1O[C@H]1CCOC1 [Afatinib]	19.6
COc1cc2c(Nc3ccc(Br)cc3F)ncnc2cc1OCC1CCN(C)CC1 [Vandetanib (ZD6474)] + CN(C)C/C=C/C(=O)Nc1cc2c(Nc3ccc(F)c(Cl)c3)ncnc2cc1O[C@H]1CCOC1 [Afatinib]	36.2
COc1cccc2c1C(=O)c1c(O)c3c(c(O)c1C2=O)CC(O)(C(=O)CO)CC3OC1CC(N)C(O)C(C)O1.Cl (stereo not given) [Doxorubicin (Adriamycin) HCl] + CN(C)C/C=C/C(=O)Nc1cc2c(Nc3ccc(F)c(Cl)c3)ncnc2cc1O[C@H]1CCOC1 [Afatinib]	40.9
Cl.Nc1ccn(C2OC(CO)C(O)C2O)c(=O)n1 (stereo not given) [Cytarabine hydrochloride] + CN(C)C/C=C/C(=O)Nc1cc2c(Nc3ccc(F)c(Cl)c3)ncnc2cc1O[C@H]1CCOC1 [Afatinib]	72.2
